High-throughput results: PubChem, National Center for Advancing Translational Sciences (NCATS)
Apoferritin bind: qHTS Assay for Identification of Novel General Anesthetics; apoferritin/1-aminoanthracene competitive binding, fluorescence; Potency, µM (titrated, usually from 77.5 µM), inactives show top-dose activity change, negative = displacement, actives largely listed as inhibitors; Ferritin light chain (Equus caballus), P02791; actives 0.074% (n = 350,000); also: potency is read from the fitted curve at half-maximal effect; % is scaled to controls: 0 for no effect and ±100 for the full control effect; nearly all actives have a fitted effect of over 20% in size
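Apoferritin-based anesthetic binding model; compound displacement of fluorescent 1-AMA measured as endpoint fluorescence after 10 minutes at room temperature, scaled to free-ligand and complex controls.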
S-ASM inh: Inhibitors of Secretory Acid Sphingomyelinase (S-ASM): qHTS; actives 0.006% (n = 340,000); Sphingomyelin phosphodiesterase (Homo sapiens), P17405; placental ASM, HMU-PC fluorogenic substrate, 60 min; Potency, µM (top dose mostly 57.5 µM), inactives show at the highest dose activity change, negative = inhibition, hits mostly inhibitors; also: potency is read from the fitted curve at half-maximal effect
Target sequence (P17405 47-631 limits assumed): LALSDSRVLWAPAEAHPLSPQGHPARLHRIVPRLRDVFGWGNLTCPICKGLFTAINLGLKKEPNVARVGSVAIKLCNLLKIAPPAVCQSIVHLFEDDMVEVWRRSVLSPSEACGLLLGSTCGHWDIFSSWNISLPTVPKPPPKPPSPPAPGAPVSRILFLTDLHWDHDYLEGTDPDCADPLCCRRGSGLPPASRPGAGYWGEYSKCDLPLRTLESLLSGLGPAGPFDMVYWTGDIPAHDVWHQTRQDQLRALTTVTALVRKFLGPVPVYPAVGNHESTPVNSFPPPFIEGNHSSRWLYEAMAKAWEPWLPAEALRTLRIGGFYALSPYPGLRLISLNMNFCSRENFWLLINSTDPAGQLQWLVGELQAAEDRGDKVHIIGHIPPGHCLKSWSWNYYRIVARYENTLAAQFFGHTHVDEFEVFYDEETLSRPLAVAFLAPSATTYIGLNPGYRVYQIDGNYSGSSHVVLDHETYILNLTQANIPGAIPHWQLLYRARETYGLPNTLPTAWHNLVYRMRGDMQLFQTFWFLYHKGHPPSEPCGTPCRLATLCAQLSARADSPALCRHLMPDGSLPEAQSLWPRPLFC
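Human placenta-derived ASM preincubated with compound 10 min at room temperature, then reacted with 9 uM (final) fluorogenic HMU-PC substrate for 60 min at 37 C. Stop solution raises pH to 10; fluorescence read at Ex 386/Em 447 nm.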
KCNH2 WT inh: qHTS for Inhibitors of KCHN2 3.1: Wildtype qHTS; Voltage-gated inwardly rectifying potassium channel KCNH2 (Homo sapiens), Q12809; U2OS, BacMam KCNH2, thallium flux FluxOr; active compounds read low; activity change, % at 1.84 µM; actives 0.37% (n = 340,000); AID 720551, 2013;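 active = maximum activity change below -70%; inconclusive = maximum activity change between -70% and -50%; inactive = maximum activity change above -50%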; also: % is scaled to controls: 0 for no effect and ±100 for the full control effect
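U2OS cells transduced with wild-type KCNH2 virus are loaded with FluxOr dye for 45 min, and thallium flux is measured in kinetic reads before and after stimulation buffer. Rate constants are normalized to DMSO controls.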
KCNH2 3.1 inh: qHTS for Inhibitors of KCHN2 3.1: Mutant qHTS | Potassium voltage-gated channel subfamily H member 2, brain isoform KCNH2 3.1 (human) | U2OS KCNH2 3.1, thallium flux FluxOr; active compounds read low | activity change, % (tested at about 1.8 µM) | actives 0.95% (n = 340,000) | AID 720553, 2013;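 active = maximum activity change below -70%; inconclusive = maximum activity change from -70% to -50%; inactive = maximum activity change above -50%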;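 also: thallium influx rate constant from kinetic fluorescence after stimulation buffer; % is scaled to controls: 0 for no effect and ±100 for the full control effect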
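U2OS cells transduced with KCNH2 3.1 mutant virus (1.77 x 10^8 /mL, 4 h), plated overnight at 37 C, loaded 45 min with FluxOr dye plus Red40 quencher. Thallium flux rate constant from kinetic reads after stimulation buffer, normalised to controls.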
mIDH1 inhibitor: qHTS for Inhibitors of mutant isocitrate dehydrogenase 1 (IDH1): qHTS; Isocitrate dehydrogenase [NADP] cytoplasmic (Homo sapiens), O75874; IDH1-R132H enzyme, NADPH consumption, diaphorase/resazurin fluorescence; Potency, µM (titrated, usually from 76.6 µM), for the others: at the highest dose activity change, negative = inhibition, most hits filed as inhibitors; actives 0.093% (n = 390,000); AID 602179, 2012; also: potency is read from the fitted curve at half-maximal effect; % is scaled to controls: 0 for no effect and ±100 for the full control effect; nearly all actives have a fitted effect of over 65% in size
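IDH1-R132H (0.5 ug/mL) preincubated 30 min with compound, then NADPH (0.016 mM) and alpha-KG (2 mM) added; 80 min at RT, pH 7.5. Remaining NADPH coupled via diaphorase/resazurin to fluorescence (540/590 nm); concentration-response curves normalized to no-enzyme control.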
The depositor's hits bear a star; ? = inconclusive; nt = no result given; [ ] = remark or other dose. Shown are actives, neighbours in structure and some others; about 1.2% of the full set was active somewhere. Unless noted, calls follow the shape of the dose curve; as a rule, active = well fitted inhibition curve with a large enough effect; inconclusive = small, poorly fitted or top-dose-only effect; inactive = no such curve, though single readings can be large or run the other way.

SMILES | Apoferritin bind | S-ASM inh | KCNH2 WT inh | KCNH2 3.1 inh | mIDH1 inhibitor
COc1cc2oc(=O)c(CC(=O)N3CCCCC3)c(C)c2cc1Cl | -9% | nt | nt | nt | 4%
Cn1cc(S(=O)(=O)c2ccccc2)c(=O)c2cc(F)c(N3CCCCC3)cc21 | 1% | nt | nt | nt | -14%
CCOC(=O)C1(CCOc2ccccc2)CCN(Cc2cccc(OC)c2)CC1 | nt | -4% | -96* | -116* | -5%
CSCCC(NC(=O)C1CCCCC1)C(=O)Nc1ccc(F)c(Cl)c1 (centres undefined) | 3% | nt | nt | nt | -10%
CCc1cccc(CC)c1NC(=O)/C(C#N)=C/c1ccccc1C(F)(F)F | -24% | -3% | -7 | 1 | 1%
Cc1ccc(N2CC(NC(=O)C(=O)c3c[nH]c4ccccc34)CC2=O)cc1 (centres undefined) | 8% | nt | nt | nt | -12%
CC(Oc1cccc(Br)c1)C(=O)NNC(=O)CCS(=O)(=O)c1ccccc1 (centres undefined) | nt | 1% | -6 | -102* | 12%
O=C(Nc1cccc2ccccc12)/C(=C/c1cccc([N+](=O)[O-])c1)NC(=O)c1cccs1 | 8% | 1% | -15 | -89* | 3%
COC(=O)C1=NN(c2ccc(OC)cc2)C2C(=O)N(c3ccccc3OC)C(=O)C12 (centres undefined) | -7% | -2% | 1 | -9 | 0%
O=C(Nc1nc2n(n1)C(c1ccc(F)cc1)C=C(c1ccc(Cl)cc1)N2)c1ccc([N+](=O)[O-])cc1 (centres undefined) | 3% | nt | nt | nt | ?
Cc1csc(SCC(=O)c2c(N)n(CC(C)C)c(=O)n(C)c2=O)n1 | 0% | -1% | -325* | -9 | 3%
CCn1c(=O)c2cc(C(=O)NCCCN3CCN(c4ccc(F)cc4)CC3)sc2c2ccccc21 | -7% | nt | nt | nt | -4%
COc1ccc(CN2CCC(C(=O)N(C)CCc3ccc(OC)c(OC)c3)CC2)c(OC)c1 | -8% | 4% | 19 | -13 | 1%
O=C(/C=C\c1ccccc1)Nc1ccc(NC(=O)c2ccco2)cc1 | 5% | -2% | 11 | -80* | 0%
CCOc1ccc(CN(C(=O)c2cc(=O)c3cc(Cl)ccc3o2)C2CCS(=O)(=O)C2)cc1 (centres undefined) | ? | nt | nt | nt | 16%
CCCCC#CC1C=CC(OC(C)=O)C(COC(C)=O)O1 (centres undefined) | -9%[15.3 µM] | nt | nt | nt | nt
COc1nc(NC23CC4CC(CC(C4)C2)C3)nc(OC)n1 | 7.1µM* | -4% | -7 | -9 | 1%
OCCN1CCN(c2nc(-c3ccccc3)c3cc(Cl)ccc3n2)CC1 | 48% | -4% | -39 | -99* | 6%
CC1(C)Cc2c(sc(NC(=O)COc3ccc(Cl)cc3)c2C(N)=O)C(C)(C)N1 | -3% | -18% | 16 | -73* | -7%
C=C1C(N)CC2CC1C2(C)C (centres undefined) | -5% | nt | nt | nt | nt
CCOC(=O)Cc1csc(SCC(=O)c2c(N)n(CC(C)C)c(=O)n(C)c2=O)n1 | -11% | 2% | -10 | -15 | 3%
Cc1ccc(C(=O)N/C(=C/c2cccs2)C(=O)NCCCn2ccnc2)cc1 | -1% | 3% | -209* | -82* | 0%
CC(=O)c1ccc(N2CCN(c3ccnc4cc(Cl)ccc34)CC2)cc1 | -9% | -1%[11.5 µM] | -29 | -91* | 8%
Nn1c(SCC(=O)Nc2ccc3c(c2)OCO3)nnc1C1CCCCC1 | 5µM* | -1% | -3 | 0 | 2%
Cc1cccc(-n2ncc(C(=O)N3CCN(Cc4ccccc4)CC3)c2C2CCN(C(=O)OC(C)(C)C)CC2)c1 | -18% | nt | nt | nt | -1%
SMILES | Apoferritin bind | S-ASM inh | KCNH2 WT inh | KCNH2 3.1 inh | mIDH1 inhibitor
CCOCCCN(C)C1CCN(C(=O)c2oc3ccccc3c2NC(=O)c2ccc([N+](=O)[O-])cc2)CC1 | -9% | 3% | -122* | -82* | -5%
Cc1ccccc1-c1nnc(SCC(=O)NCC2CCCO2)o1 (centres undefined) | nt | 1% | 2 | 11 | -7%
CCCCN(C(=O)c1ccc(Cl)cc1)C1CC2CCC(C1)N2C (centres undefined) | 0% | -3% | 5 | -82* | -6%
CCOC(=O)CC(=O)CSc1nc2c(sc(=S)n2-c2ccc(C)c(C)c2)c(=O)[nH]1 | 2% | 13% | 2 | 15 | -2%
COC(=O)Cn1c(C(=O)N(C)C)cc2c1C[C@H]1CN(C(=O)c3ccccc3)[C@@](Cc3ccc(OC)cc3)(C(=O)OC)[C@@H]21 | -8% | nt | nt | nt | nt
C/C(=N\O)c1ccc2c(c1)OCCO2 | -24% | -5% | -9 | 22 | 2%
COc1cc2cnc(-c3ccsc3)cc2cc1OC | nt | 9% | 2 | 20 | 6%
Cc1nccn1CC(O)COc1ccc([N+](=O)[O-])cc1 (centres undefined) | 3% | 0% | -5 | -98* | -10%
COc1cccc(CNC(=O)CN2C(=O)N(c3ccc(C)cc3C)S(=O)(=O)c3ccccc32)c1OC | 3% | nt | nt | nt | -3%
Nc1nc(Cl)cc(N2CCC(c3cc(-c4ccc(Cl)cc4)n[nH]3)CC2)n1 | -14% | ? | 1 | -74* | 6%
Cc1ccc(S(=O)(=O)CCC(=O)N2CCN(c3ccc([N+](=O)[O-])cc3)CC2)cc1 | -8% | -1% | -37 | -77* | 6%
CCOc1cc(/C=C2/C(=O)ON=C2C)ccc1OCc1ccccc1 | -4% | -1% | 5 | 3 | -10%
O=C1CC(=C(c2ccccc2)c2ccccc2)C(=O)N1CCCCN1CCN(c2cccc(Cl)c2)CC1 | ? | -13% | -75* | -74* | 6%
c1ccc2[nH]c(-c3ccnc4ccccc34)nc2c1 | -9% | 80% | 17 | 0 | 8%
CCC(c1nnc(SCCNCCO)n1CCN1CCOCC1)N(C)C (centres undefined) | -11% | -1% | -6 | -177* | 4%
CCOC(=O)C1(CCOc2ccccc2)CCN(Cc2nccn2CC)CC1 | -6% | -2% | 14 | 1 | 17%
CCOc1cccc(C(=O)N(Cc2ccc(F)cc2)Cc2ccco2)c1 | 7% | nt | nt | nt | 6%
Cc1cccc(S(=O)(=O)N2CCCc3ccccc32)c1 | -10% | 2% | 16 | -8 | -1%
CCn1c(Cc2ccccc2)nnc1SCC(=O)Nc1ccc2c(c1)OCO2 | ? | -1% | 7 | -28 | 2%
CCOC(=O)C1(CCOc2ccccc2)CCN(Cc2cc(OC)ccc2OC)CC1 | -12% | 10% | -80* | -88* | 12%
